Results filed as inconclusive are left out. Activity calls are given as the source filed them. Rule for the calls: active = hit-call score of the fitted dose curve at least 0.9, where 1 is the maximum; inconclusive = response in the unintended direction; inactive = score below 0.9.
Columns and labels:
[1] = biological target: Cellular tumor antigen p53 (Homo sapiens) (UniProt P04637); experiment: TOX21_p53_BLA_p2_ratio: Tox21 HCT-116 p53 Agonism Beta-lactamase Assay, Ratio, Phase 2 (AID 2283592)
In short: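 Gain-of-signal p53 agonism was scored from the beta-lactamase FRET ratio (460/530 nm, 405 nm excitation) in HCT116 cells treated 16 h at 37C, 5% CO2, with DMSO serving as negative control and baseline.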

[2] = biological target: Cellular tumor antigen p53 (Homo sapiens) (UniProt P04637); experiment: TOX21_p53_BLA_p3_ratio: Tox21 HCT-116 p53 Agonism Beta-lactamase Assay, Ratio, Phase 3 (AID 2283596)
In short: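 HCT116 p53-bla cells (4000/well) given compound in DMSO (217-fold dilution) after 5 h, incubated 16 h at 37C. CCF4-AM substrate 2 h at room temperature; 460/530 nm emission ratio, gain fitted against DMSO.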

[3] = biological target: Cellular tumor antigen p53 (Homo sapiens) (UniProt P04637); experiment: TOX21_p53_BLA_p5_ratio: Tox21 HCT-116 p53 Agonism Beta-lactamase Assay, Ratio, Phase 5 (AID 2283599)
In short: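 Beta-lactamase reporter ratio (blue 460 nm over green 530 nm, 405 nm excitation) after 2 h CCF4-AM loading, in HCT-116 cells exposed 16 h at 37 C to compounds pinned at 217-fold dilution. Increases relative to DMSO baseline scored.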

[4] = TOX21_p53_BLA_p5_viability: Viability Assessment in the Tox21 HCT-116 p53 Agonism Beta-lactamase Assay, Phase 5 (AID 2283600)
In short: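 After the 460/530 nm beta-lactamase measurement, the wells received an ATP-detection luciferase reagent; signal was read 30 min later at RT. Compound treatment lasted 16 h on cells pre-incubated 5 h post-seeding.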

[5] = biological target: Cellular tumor antigen p53 (Homo sapiens) (UniProt P04637); experiment: TOX21_p53_BLA_p4_ratio: Tox21 HCT-116 p53 Agonism Beta-lactamase Assay, Ratio, Phase 4 (AID 2283601)
In short: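 Signal is the blue/green (460nm/530nm) ratio of cleaved versus uncleaved CCF4-AM substrate, read after 2 h substrate loading. Cells were HCT116 carrying the p53-responsive beta-lactamase reporter, dosed 16 h at 37C, 5% CO2; CellTiter-Glo measured in parallel.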

[6] = TOX21_p53_BLA_p4_viability: Viability Assessment in the Tox21 HCT-116 p53 Agonism Beta-lactamase Assay, Phase 4 (AID 2283597);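 note: hits lower the luminescence signal meaning cytotoxicity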
In short: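 Following a 16 h exposure at 37C, the treated HCT116 wells were first read for the FRET ratio. They were then lysed with CellTiter-Glo, and ATP luminescence was recorded after 30 min at room temperature.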

[7] = TOX21_TRB_BLA_Antagonist_Followup_viability: Viability Assessment in the Tox21 Thyroid Hormone Receptor beta Antagonism Beta-lactamase (BLA) Follow-Up Assay (AID 2283961)
In short: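 ATP-based CellTiter-Glo luminescence (30 min, room temperature) run in the same wells as the TRβ-bla readout. Cells: GeneBLAzer HEK293T expressing GAL4-TRβ LBD, exposed 18 h at 37C to compounds at 11 concentrations in triplicate, stripped-serum medium.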

[8] = TOX21_TR_RXR_BLA_Antagonist_Followup_viability: Viability Assessment in the Tox21 Thyroid Hormone Receptor beta Retinoid X Receptor alpha (RXRa) Antagonism Beta-lactamase (BLA) Follow-Up Assay (AID 2283979)
In short: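 Follow-up compounds (11 concentrations, triplicate) were incubated 16 h at 37C/5% CO2 with HEK293T RXRa-bla cells seeded at 2,500/well in charcoal-stripped-serum medium. ATP content by CellTiter-Glo luminescence gave viability; curves fitted in both directions against DMSO.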

Measured: AC50

Sequence of Cellular tumor antigen p53 (Homo sapiens) (P04637 whole entry, looked up): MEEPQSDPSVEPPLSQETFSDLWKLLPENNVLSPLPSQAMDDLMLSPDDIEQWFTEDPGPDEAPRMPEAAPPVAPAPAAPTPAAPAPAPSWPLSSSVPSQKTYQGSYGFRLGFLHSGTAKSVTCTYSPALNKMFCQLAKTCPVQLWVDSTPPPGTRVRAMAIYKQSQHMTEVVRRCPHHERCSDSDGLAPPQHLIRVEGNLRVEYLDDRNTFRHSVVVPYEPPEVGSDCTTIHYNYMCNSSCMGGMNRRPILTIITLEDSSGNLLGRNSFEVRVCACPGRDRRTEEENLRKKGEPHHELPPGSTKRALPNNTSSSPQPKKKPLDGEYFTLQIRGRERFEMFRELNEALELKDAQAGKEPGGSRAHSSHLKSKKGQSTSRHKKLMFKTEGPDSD

CCOc1cc(NC(C)=O)ccc1C(=O)OC
inactive: [1] | [2] | [3] | [4] | [5]

COc1cc(Nc2c(C#N)cnc3cc(OCCCN4CCN(C)CC4)c(OC)cc23)c(Cl)cc1Cl
active: [2] 17.8 µM | [3] 10.9 µM | [5] 7.74 µM
inactive: [1]

CC(CN(C)C)CN1c2ccccc2S(=O)(=O)c2ccccc21 (stereo unspecified)
inactive: [1] | [2] | [3] | [5]

CCCCc1ccc2nc(NC(=O)OC)[nH]c2c1
active: [2] 0.0408 µM
inactive: [1] | [3] | [5]

CN1CC(=O)N=C1N
inactive: [1] | [6] | [3]

CC(=O)CCC=C(C)CC/C=C(\C)CC/C=C(\C)CCC=C(C)C
inactive: [1] | [2] | [5]

C[C@@H]1CC[C@@]2(OC1)O[C@H]1C[C@H]3[C@@H]4CC[C@H]5C[C@@H](O)CC[C@]5(C)[C@H]4CC(=O)[C@]3(C)[C@H]1[C@@H]2C
inactive: [1] | [6] | [3] | [4]

C[C@@H](N)C(=O)O
inactive: [1] | [2] | [4] | [5]

CN1c2c(nc(N)[nH]c2=O)NCC1CNc1ccc(C(=O)NC(CCC(=O)O)C(=O)O)cc1 (stereo unspecified)
inactive: [1] | [2] | [4] | [5]

CCOC(=O)C1=C[C@]2(CC)CCCN3CCc4c(n1c1ccccc41)[C@@H]32
inactive: [1] | [2] | [5] | [7] | [8]

Cc1cc(NC(=O)C2=C(O)c3ccccc3S(=O)(=O)N2C)no1
inactive: [1] | [6] | [3] | [4]

NC(=O)CC[C@@H]1NC(=O)[C@H](Cc2ccccc2)NC(=O)[C@H](Cc2ccc(O)cc2)NC(=O)[C@@H](N)CSSC[C@@H](C(=O)N2CCC[C@H]2C(=O)N[C@@H](CCCN=C(N)N)C(=O)NCC(N)=O)NC(=O)[C@H](CC(N)=O)NC1=O
inactive: [1] | [2] | [5]

Brc1ccc(-c2ccccc2)cc1
inactive: [1] | [2] | [5]

CCC=O
inactive: [1] | [2] | [5]

COC(=O)Nc1nc2ccc(C(=O)c3cccs3)cc2[nH]1
inactive: [4]
active: [1] 0.0943 µM | [2] 0.0458 µM

Cc1cccc(C)c1OCC(C)N (stereo unspecified)
inactive: [1] | [2] | [5]

C[Se]CC[C@H](N)C(=O)O
inactive: [1] | [6] | [3]

CCC(C)(Oc1ccc(C2(c3ccc(OC(C)(CC)C(=O)O)cc3)CCCCC2)cc1)C(=O)O (stereo unspecified)
inactive: [1] | [6] | [3]

CC1(C)Cc2cccc(N)c2O1
inactive: [1] | [2] | [4]

CC(COc1ccccc1)NC(C)C(O)c1ccc(O)cc1 (stereo unspecified)
inactive: [1] | [2] | [5]

O=C(O)CC(=O)O
inactive: [1] | [2] | [5]

Cc1ccc(Cl)c(N)c1Cl
inactive: [1] | [2] | [5]

C=CCc1ccccc1OCC(O)CNC(C)C (stereo unspecified)
inactive: [1] | [2] | [5]

O=c1[nH][nH]c2ccccc12
inactive: [1] | [2] | [5]

COc1ccc(CN(CCN(C)C)c2ncccn2)cc1
inactive: [1] | [2] | [5]

Reference: PubChem BioAssay (EPA / NIEHS)
